Targets with a hit are over-represented here; the source holds about 8,800 in all. About 0.5% of all pairs of compound and target were hits. Values without a mark were called inactive.
compound: C1=CC=C(C=C1)[C@H](COC2=CC3=C(C=C2)NC(=O)N3)NC(=O)C4=CC=CN(C4=O)CC5=CC(=C(C=C5)F)F; assay: log2 fold change, soluble protein after heating vs DMSO (PISA); higher = thermal stabilisation; K562 lysate, 10 uM; active = over 0.2 and 3.5 SD of the protein, either way, in both replicates (recomputed)
Procedure, shortened: (§1)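 Soluble protein was defined as the supernatant remaining after 21,000xg for 90 min, following pooling of heated aliquots and adjustment to 0.5% NP-40 at 4°C. Before that, crude K562 extract at 1 mg/mL protein in PBS pH 7.4 with 1 mM MgCl2 was treated with 10 μM compound for 30 min and heated for 3 min across 48°C-58°C. Quantification used TMTpro 16plex LC-MS/MS with channel sums equalised, and values are log-two fold changes in thermal stability relative to solvent controls from duplicates.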

Chain of UniProt Q00013 (Q00013 whole entry, looked up): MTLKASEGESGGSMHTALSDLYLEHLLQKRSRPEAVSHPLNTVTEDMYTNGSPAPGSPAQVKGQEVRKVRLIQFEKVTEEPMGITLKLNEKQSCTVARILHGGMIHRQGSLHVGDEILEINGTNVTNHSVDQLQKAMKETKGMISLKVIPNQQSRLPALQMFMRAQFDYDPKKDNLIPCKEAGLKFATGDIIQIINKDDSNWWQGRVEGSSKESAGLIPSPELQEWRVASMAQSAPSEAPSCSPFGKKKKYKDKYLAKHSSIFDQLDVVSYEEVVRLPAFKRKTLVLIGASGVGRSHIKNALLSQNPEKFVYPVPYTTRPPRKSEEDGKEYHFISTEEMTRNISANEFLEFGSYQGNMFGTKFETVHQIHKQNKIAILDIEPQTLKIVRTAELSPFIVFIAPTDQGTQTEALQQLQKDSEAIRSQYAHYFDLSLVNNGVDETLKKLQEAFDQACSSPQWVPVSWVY
Chain of UniProt P01116 (P01116 whole entry, looked up): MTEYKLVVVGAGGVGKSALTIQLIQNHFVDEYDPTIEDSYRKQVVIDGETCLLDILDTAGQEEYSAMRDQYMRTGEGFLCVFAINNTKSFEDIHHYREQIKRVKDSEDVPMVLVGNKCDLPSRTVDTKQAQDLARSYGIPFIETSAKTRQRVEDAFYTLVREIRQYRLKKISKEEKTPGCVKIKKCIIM
Chain of UniProt Q9NWR8 (Q9NWR8 whole entry, looked up): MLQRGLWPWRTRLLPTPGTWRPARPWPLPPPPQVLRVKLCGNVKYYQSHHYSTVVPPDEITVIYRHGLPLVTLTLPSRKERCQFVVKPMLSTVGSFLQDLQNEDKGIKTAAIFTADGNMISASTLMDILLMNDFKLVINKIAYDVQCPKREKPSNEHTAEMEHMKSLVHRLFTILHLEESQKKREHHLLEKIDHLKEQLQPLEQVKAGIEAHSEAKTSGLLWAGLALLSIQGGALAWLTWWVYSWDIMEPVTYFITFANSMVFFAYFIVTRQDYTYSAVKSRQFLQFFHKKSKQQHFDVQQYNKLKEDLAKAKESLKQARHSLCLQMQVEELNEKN
Chain of UniProt Q96RQ3 (Q96RQ3 whole entry, looked up): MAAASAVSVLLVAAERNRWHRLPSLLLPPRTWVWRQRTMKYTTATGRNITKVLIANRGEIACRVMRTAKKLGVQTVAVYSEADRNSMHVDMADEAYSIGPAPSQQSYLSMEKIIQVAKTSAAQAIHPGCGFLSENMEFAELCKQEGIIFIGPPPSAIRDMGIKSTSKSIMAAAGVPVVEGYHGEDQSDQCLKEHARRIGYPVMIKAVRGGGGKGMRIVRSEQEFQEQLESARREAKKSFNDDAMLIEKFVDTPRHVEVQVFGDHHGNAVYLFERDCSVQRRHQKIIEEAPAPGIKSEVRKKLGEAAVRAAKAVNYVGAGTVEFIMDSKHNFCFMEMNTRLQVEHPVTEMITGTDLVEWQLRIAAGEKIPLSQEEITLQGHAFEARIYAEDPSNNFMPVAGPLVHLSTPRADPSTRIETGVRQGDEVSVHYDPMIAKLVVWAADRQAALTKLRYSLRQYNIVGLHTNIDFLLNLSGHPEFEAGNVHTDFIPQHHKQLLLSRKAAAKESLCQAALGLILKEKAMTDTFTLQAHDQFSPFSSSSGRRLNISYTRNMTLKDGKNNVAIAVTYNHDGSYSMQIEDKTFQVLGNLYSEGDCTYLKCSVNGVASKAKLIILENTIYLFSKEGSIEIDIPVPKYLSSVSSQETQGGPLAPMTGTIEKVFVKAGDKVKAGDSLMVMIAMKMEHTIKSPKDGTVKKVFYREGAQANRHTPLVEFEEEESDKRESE
Chain of UniProt Q7Z7M0 (Q7Z7M0 whole entry, looked up): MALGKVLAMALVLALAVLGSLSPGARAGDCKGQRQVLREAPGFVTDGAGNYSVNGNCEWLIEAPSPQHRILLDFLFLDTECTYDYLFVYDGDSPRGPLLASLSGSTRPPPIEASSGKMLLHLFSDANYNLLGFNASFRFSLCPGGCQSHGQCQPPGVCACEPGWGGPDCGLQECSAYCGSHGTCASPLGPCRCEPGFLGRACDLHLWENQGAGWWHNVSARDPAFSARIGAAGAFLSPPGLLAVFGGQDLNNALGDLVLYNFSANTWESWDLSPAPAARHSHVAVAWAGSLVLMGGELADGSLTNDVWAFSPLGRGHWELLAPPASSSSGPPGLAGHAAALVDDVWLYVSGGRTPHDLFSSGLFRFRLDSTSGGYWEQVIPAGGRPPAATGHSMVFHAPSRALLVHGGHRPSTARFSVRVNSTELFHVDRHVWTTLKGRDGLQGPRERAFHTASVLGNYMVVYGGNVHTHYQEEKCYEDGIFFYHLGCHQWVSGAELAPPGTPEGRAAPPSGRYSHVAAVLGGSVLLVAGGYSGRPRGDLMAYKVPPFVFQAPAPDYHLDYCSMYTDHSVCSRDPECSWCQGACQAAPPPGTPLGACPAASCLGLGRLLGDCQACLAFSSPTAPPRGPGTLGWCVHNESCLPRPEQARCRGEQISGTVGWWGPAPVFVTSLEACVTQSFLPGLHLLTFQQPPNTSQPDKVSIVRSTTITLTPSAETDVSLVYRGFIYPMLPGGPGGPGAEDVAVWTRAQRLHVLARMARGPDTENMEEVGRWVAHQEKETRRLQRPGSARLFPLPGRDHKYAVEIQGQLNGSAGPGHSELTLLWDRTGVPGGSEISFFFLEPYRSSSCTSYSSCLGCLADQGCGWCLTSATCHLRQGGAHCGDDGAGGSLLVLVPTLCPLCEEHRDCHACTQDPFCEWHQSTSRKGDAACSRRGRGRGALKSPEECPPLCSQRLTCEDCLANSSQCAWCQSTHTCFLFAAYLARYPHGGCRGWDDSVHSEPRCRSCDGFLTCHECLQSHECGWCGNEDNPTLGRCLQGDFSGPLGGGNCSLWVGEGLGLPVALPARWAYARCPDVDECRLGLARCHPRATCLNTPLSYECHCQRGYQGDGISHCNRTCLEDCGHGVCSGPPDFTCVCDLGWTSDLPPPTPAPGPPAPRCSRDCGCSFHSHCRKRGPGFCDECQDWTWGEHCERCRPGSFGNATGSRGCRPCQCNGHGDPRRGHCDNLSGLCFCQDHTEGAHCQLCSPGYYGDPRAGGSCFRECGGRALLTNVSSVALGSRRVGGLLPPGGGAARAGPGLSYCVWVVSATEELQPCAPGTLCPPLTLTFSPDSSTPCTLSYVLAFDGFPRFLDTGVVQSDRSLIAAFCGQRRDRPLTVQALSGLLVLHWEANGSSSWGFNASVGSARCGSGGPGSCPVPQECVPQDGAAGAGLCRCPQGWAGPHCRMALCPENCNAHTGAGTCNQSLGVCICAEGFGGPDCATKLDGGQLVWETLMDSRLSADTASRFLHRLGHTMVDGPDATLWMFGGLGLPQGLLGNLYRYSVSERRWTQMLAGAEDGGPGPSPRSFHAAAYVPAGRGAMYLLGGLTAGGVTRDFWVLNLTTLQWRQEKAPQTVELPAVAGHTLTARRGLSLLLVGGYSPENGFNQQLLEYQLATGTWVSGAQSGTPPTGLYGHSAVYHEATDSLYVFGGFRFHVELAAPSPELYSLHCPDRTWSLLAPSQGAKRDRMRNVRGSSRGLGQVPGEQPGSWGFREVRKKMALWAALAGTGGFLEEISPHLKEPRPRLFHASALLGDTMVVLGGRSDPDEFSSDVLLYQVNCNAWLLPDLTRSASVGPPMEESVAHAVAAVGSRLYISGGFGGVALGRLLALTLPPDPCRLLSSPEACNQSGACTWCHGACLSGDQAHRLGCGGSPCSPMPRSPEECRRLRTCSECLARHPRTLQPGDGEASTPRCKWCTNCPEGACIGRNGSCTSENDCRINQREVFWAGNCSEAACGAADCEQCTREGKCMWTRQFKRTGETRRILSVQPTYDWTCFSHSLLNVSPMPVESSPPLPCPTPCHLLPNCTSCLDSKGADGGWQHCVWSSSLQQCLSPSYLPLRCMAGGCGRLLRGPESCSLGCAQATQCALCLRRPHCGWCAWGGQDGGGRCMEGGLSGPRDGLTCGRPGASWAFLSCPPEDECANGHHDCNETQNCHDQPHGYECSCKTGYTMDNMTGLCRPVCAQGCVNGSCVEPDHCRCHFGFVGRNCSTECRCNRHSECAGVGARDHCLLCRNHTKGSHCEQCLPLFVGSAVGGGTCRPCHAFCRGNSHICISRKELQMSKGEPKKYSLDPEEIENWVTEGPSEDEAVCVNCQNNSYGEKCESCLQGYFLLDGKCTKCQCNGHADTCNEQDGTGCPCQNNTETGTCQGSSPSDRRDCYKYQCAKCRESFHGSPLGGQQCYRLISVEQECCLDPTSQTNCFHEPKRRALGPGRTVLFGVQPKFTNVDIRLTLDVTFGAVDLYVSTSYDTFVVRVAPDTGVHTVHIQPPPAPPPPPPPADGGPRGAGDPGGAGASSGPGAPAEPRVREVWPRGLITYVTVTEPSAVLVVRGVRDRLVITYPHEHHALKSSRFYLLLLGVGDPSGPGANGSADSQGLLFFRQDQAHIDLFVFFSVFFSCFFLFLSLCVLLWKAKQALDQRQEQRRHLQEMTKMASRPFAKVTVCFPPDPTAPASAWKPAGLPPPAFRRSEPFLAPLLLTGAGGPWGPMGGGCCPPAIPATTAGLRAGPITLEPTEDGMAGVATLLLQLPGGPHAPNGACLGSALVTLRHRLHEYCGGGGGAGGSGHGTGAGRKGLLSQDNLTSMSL
Chain of UniProt Q8WXB1 (Q8WXB1 whole entry, looked up): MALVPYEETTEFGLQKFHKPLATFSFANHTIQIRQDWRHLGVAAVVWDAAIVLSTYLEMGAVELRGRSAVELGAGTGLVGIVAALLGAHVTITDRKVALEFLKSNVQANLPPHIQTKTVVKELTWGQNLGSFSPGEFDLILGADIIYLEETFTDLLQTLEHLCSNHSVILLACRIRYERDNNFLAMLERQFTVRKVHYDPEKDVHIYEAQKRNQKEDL
Chain of UniProt Q16553 (Q16553 whole entry, looked up): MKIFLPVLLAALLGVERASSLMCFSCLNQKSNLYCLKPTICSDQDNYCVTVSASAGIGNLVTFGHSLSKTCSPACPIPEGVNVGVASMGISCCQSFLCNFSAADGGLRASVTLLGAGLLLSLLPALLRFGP
Chain of UniProt O15243 (O15243 whole entry, looked up): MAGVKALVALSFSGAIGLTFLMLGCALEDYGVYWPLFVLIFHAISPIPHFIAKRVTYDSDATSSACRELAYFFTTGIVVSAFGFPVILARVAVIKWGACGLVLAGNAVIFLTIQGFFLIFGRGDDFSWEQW

| Target | log2 fold change |
| --- | --- |
| LEPROT (UniProt O15243) | 0.049 |
| LY6E (UniProt Q16553) | -0.031 |
| MED25 isoform 3 (UniProt Q71SY5) | -0.069 |
| MME (UniProt P08473) | -0.152 |
| MDM2 isoform 11 (UniProt Q00987) | 0.109 |
| MRPL27 (UniProt Q9P0M9) | 0.002 |
| MEGF8 (UniProt Q7Z7M0) | 0.023 |
| MPP1 (UniProt Q00013) | -0.01 |
| MAN2B2 (UniProt Q9Y2E5) | 0.087 |
| KIF21A (UniProt H0YI78) | 0.128 |
| MCUB (UniProt Q9NWR8) | 0.097 |
| METTL21A (UniProt Q8WXB1) | 0.048 |
| MAP4K4 isoform 6 (UniProt O95819) | 0.076 |
| KPNA4 (UniProt O00629) | 0.06 |
| MCCC1 (UniProt Q96RQ3) | -0.063 |
| MRPL30 isoform 2 (UniProt Q8TCC3) | 0.086 |

compound: CC1=C(SC2=C1C(=N[C@H](C3=NN=C(N32)C)CC(=O)N)C4=CC=C(C=C4)Cl)C; assay: as above
Procedure, shortened: as §1

| Target | log2 fold change |
| --- | --- |
| LEPROT (UniProt O15243) | -0.009 |
| LY6E (UniProt Q16553) | -0.046 |
| MED25 isoform 3 (UniProt Q71SY5) | 0.026 |
| MME (UniProt P08473) | 0.041 |
| MDM2 isoform 11 (UniProt Q00987) | -0.092 |
| MRPL27 (UniProt Q9P0M9) | -0.046 |
| MEGF8 (UniProt Q7Z7M0) | -0.022 |
| MPP1 (UniProt Q00013) | 0.006 |
| MAN2B2 (UniProt Q9Y2E5) | 0.086 |
| KIF21A (UniProt H0YI78) | 0.02 |
| MCUB (UniProt Q9NWR8) | -0.171 |
| METTL21A (UniProt Q8WXB1) | -0.069 |
| MAP4K4 isoform 6 (UniProt O95819) | 0.063 |
| KPNA4 (UniProt O00629) | -0.068 |
| MCCC1 (UniProt Q96RQ3) | 0.015 |
| MRPL30 isoform 2 (UniProt Q8TCC3) | -0.056 |

compound: CC1=C2C(=CC=C1)N=C(N(C2=O)C3=CC=CC=C3C)CN4C=NC5=C(N=CN=C54)N; assay: as above
Procedure, shortened: as §1

| Target | log2 fold change |
| --- | --- |
| MPDZ (UniProt O75970) | -0.024 |
| LRPPRC (UniProt H7C3W8) | 0.219 |
| LRIF1 (UniProt Q5T3J3) | -0.072 |
| LY6E (UniProt Q16553) | -0.075 |
| MEX3A (UniProt A1L020) | 0.15 |
| LRRC9 (UniProt Q6ZRR7) | 0.008 |
| MDM2 isoform 11 (UniProt Q00987) | -0.007 |
| MDM1 (UniProt Q8TC05) | 0.018 |
| KIF3C (UniProt O14782) | 0.683 |
| LGALS3BP (UniProt Q08380) | 0.159 |
| MPP1 (UniProt Q00013) | 0.024 |
| LSM11 (UniProt P83369) | 0.285 |
| LRP1 (UniProt Q07954) | 0.125 |
| LRRIQ1 (UniProt Q96JM4) | -0.002 |
| MAP3K6 (UniProt O95382) | 0.012 |
| KRAS (UniProt P01116) | 0.088 |
| KPNA4 (UniProt O00629) | 0.044 |
| MCCC1 (UniProt Q96RQ3) | 0.046 |

compound: Cc1sc2c(c1C)C(c1ccc(Cl)cc1)=N[C@@H](CC(=O)OC(C)(C)C)c1nnc(C)n1-2; assay: as above
Procedure, shortened: as §1

| Target | log2 fold change |
| --- | --- |
| MPDZ (UniProt O75970) | -0.159 |
| LRIF1 (UniProt Q5T3J3) | 0.048 |
| MED25 isoform 3 (UniProt Q71SY5) | 0.01 |
| MME (UniProt P08473) | 0.232 |
| MEX3A (UniProt A1L020) | -0.073 |
| MRC2 (UniProt Q9UBG0) | 0.209 |
| MDM1 (UniProt Q8TC05) | -0.116 |
| KIF3C (UniProt O14782) | -0.059 |
| MRPL27 (UniProt Q9P0M9) | -0.048 |
| LGALS3BP (UniProt Q08380) | -0.152 |
| MEGF8 (UniProt Q7Z7M0) | 0.116 |
| MPP1 (UniProt Q00013) | 0.016 |
| MAN2B2 (UniProt Q9Y2E5) | -0.007 |
| KIF21A (UniProt H0YI78) | 0.106 |
| LYN isoform 2 (UniProt P07948) | 0.043 |
| LSM11 (UniProt P83369) | -0.045 |
| KRAS isoform 2 (UniProt P01116) | -0.006 |
| MCUB (UniProt Q9NWR8) | 0.044 |
| MAPKAP1 (UniProt Q9BPZ7) | -0.048 |
| METTL21A (UniProt Q8WXB1) | -0.068 |
| MED28 (UniProt Q9H204) | -0.032 |
| KMT2B (UniProt Q9UMN6) | -0.012 |
| MAP4K4 isoform 6 (UniProt O95819) | -0.163 |
| KIF18B (UniProt Q86Y91) | -0.083 |
| KRAS (UniProt P01116) | 0.016 |
| KPNA4 (UniProt O00629) | 0.011 |
| MCCC1 (UniProt Q96RQ3) | 0.002 |
| MRPL30 isoform 2 (UniProt Q8TCC3) | -0.102 |

From the supplement of paper PMC10849652
